# Laboratory results: PubChem BioAssay (EPA / NIEHS)
# Inconclusive results are not listed. Calls of active or inactive are those of the source. How the source made its calls: active means hit-call score of the fitted dose curve at least 0.9, where 1 is the maximum; inconclusive means response in the unintended direction; inactive means score below 0.9.
# Key:
# [1] = target: human Ephrin type-A Receptor 1 (EphA1), EPHA1 (gene 2041) (UniProt P21709); experiment: NVS_ENZ_hEphA1: NovaScreen (NVS) Enzymatic Assay for human Ephrin type-A Receptor 1 (EphA1) (AID 2283158);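 further: activity is signal loss versus DMSO meaning EphA1 kinase inhibition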
# Sequence of human Ephrin type-A Receptor 1 (EphA1), EPHA1 (gene 2041) (P21709 whole entry, looked up): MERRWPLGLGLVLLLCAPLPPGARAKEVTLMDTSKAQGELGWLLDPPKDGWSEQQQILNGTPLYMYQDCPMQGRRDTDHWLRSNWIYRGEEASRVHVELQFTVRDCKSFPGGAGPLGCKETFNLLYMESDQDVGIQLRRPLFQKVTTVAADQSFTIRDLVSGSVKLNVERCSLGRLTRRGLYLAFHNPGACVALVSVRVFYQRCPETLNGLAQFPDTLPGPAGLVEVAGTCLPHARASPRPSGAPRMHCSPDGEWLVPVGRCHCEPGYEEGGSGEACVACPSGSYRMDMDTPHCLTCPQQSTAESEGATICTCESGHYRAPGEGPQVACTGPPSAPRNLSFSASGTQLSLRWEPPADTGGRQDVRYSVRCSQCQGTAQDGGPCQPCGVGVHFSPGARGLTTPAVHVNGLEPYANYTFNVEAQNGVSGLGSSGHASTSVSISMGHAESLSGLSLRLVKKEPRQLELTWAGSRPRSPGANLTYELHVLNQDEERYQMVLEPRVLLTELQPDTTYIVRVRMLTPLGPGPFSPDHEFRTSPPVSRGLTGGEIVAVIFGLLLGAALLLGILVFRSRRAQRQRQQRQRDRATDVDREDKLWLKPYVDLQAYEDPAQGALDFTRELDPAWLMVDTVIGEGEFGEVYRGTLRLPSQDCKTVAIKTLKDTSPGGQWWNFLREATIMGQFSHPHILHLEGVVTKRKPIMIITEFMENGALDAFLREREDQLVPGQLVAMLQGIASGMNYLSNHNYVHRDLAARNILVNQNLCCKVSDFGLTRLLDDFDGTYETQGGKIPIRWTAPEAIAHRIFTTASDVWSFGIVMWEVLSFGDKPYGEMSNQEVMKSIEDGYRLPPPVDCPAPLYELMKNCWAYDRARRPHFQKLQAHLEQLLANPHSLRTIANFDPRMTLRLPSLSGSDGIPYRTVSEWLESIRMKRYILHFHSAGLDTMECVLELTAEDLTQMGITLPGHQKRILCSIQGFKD
# Method in brief: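 Biochemical kinase assay run cell-free; 1 h incubation; readout is fluorescence with mobility-shift separation of product. Concentration-response up to 50 uM for actives from a 25 uM screen.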
# [2] = target: human Beta-secretase (BACE), BACE1 (gene 23621) (UniProt P56817); experiment: NVS_ENZ_hBACE: NovaScreen (NVS) Enzymatic Assay for human Beta-secretase (BACE) (AID 2283140);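 further: hits are inhibitors that reduce fluorescent substrate signal versus DMSO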
# Sequence of human Beta-secretase (BACE), BACE1 (gene 23621) (P56817 whole entry, looked up): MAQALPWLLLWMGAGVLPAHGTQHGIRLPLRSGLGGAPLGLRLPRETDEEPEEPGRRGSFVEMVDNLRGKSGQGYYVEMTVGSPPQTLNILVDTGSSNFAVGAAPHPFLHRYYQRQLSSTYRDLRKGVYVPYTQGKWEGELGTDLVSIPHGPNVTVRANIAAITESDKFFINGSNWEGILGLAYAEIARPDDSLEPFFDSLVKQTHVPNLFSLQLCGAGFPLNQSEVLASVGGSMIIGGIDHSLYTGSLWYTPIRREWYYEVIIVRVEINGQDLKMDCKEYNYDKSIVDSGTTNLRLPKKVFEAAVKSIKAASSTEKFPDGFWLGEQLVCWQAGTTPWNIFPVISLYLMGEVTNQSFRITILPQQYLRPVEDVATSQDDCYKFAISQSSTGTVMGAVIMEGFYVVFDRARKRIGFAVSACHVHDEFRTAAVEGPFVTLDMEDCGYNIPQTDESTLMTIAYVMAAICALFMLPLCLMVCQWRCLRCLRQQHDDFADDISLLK
# Method in brief: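 Cell-free fluorescence-intensity assay of recombinant BACE1 expressed in SF9 cells, read 1 hour after dosing. Loss of signal indicates reduced protease activity, fitted relative to DMSO negative control. Primary screen at 25 uM in duplicate; actives followed in concentration series.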
# [3] = target: human Elastase, ELANE (gene 1991) (UniProt P08246); experiment: NVS_ENZ_hElastase: NovaScreen (NVS) Enzymatic Assay for human Elastase (AID 2283153)
# Sequence of human Elastase, ELANE (gene 1991) (P08246 whole entry, looked up): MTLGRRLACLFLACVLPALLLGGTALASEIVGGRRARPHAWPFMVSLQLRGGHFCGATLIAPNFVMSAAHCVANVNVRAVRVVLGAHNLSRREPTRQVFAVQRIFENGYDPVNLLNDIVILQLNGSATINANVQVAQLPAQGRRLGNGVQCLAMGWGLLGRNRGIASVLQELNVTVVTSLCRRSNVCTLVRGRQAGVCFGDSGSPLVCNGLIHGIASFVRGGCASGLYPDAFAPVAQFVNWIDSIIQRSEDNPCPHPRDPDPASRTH
# Method in brief: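 Cell-free elastase from human neutrophils, 1.5 h after dosing, activity read by absorbance. Primary screen in duplicate at 25 uM; hits (e.g., 30% inhibition) rerun in singleton concentration-response up to 50 uM, fitted versus DMSO.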
# [4] = target: human FYN Proto-Oncogene, Src family Tyrosine Kinase (Fyn), FYN (gene 2534) (UniProt P06241); experiment: NVS_ENZ_hFyn: NovaScreen (NVS) Enzymatic Assay for human FYN Proto-Oncogene, Src family Tyrosine Kinase (Fyn) (AID 2283161)
# Method in brief: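 Recombinant enzyme with fluorescent substrate, product separated by electrophoretic mobility shift; read 1 h after dosing. Duplicate 25 uM single-point screen, actives retested in concentration series; loss of signal vs DMSO.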
# [5] = target: human Esterase Plasma (ES), BCHE (gene 590) (UniProt P06276); experiment: NVS_ENZ_hES: NovaScreen (NVS) Enzymatic Assay for human Esterase Plasma (ES) (AID 2283157)
# Sequence of human Esterase Plasma (ES), BCHE (gene 590) (P06276 whole entry, looked up): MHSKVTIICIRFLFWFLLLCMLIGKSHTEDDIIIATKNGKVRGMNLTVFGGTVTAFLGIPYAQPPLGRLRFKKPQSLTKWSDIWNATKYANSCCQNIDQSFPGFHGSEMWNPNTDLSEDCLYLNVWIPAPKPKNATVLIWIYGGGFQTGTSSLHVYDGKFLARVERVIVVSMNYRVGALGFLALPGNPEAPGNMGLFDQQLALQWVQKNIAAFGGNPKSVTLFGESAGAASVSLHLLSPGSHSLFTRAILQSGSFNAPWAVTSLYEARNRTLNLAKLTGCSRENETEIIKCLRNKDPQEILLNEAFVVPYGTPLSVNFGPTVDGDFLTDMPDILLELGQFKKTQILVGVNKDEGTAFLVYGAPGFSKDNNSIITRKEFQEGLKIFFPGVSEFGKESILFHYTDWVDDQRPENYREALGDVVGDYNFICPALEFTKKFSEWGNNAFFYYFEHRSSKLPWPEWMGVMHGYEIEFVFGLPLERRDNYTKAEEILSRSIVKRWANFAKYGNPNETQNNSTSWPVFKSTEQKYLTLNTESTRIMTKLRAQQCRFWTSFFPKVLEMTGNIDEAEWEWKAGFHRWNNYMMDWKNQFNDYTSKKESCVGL
# Method in brief: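 Chemicals were added to plasma-extracted human enzyme in a cell-free format, and activity was read colorimetrically after 0.25 hour. Activity loss was referenced to DMSO; concentration-response top dose was 50 uM.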
# [6] = target: human AKT serine/threonine Kinase 2 (AKT2), AKT2 (gene 208) (UniProt P31751); experiment: NVS_ENZ_hAKT2: NovaScreen (NVS) Enzymatic Assay for human AKT serine/threonine Kinase 2 (AKT2) (AID 2283141)
# Sequence of human AKT serine/threonine Kinase 2 (AKT2), AKT2 (gene 208) (P31751 whole entry, looked up): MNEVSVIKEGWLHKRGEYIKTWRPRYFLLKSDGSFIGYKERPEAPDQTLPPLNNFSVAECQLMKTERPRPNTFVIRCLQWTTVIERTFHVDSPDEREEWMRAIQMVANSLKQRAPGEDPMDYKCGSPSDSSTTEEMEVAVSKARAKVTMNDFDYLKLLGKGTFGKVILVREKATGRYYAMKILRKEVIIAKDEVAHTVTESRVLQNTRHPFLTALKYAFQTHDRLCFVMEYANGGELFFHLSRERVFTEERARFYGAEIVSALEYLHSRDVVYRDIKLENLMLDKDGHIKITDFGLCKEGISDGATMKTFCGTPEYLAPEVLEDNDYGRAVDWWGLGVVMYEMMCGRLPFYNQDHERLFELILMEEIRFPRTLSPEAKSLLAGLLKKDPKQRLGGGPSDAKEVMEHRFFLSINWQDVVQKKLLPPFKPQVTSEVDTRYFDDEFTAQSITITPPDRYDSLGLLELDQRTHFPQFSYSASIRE
# Method in brief: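 Cell-free fluorescence/electrophoretic mobility shift readout of recombinant human AKT2 activity, 1 h after chemical dosing. Duplicate primary screen at 25 uM, then singleton concentration-response up to 50 uM; loss of signal versus DMSO baseline.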
# [7] = target: human Caspase 8 (CASP8), CASP8 (gene 841) (UniProt Q14790); experiment: NVS_ENZ_hCASP8: NovaScreen (NVS) Enzymatic Assay for human Caspase 8 (CASP8) (AID 2283146)
# Method in brief: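 E. coli-expressed enzyme was used in a cell-free fluorogenic substrate assay read 1 h after dosing. Loss of signal was scored relative to DMSO, and the primary screen was run in duplicate at 25 uM.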
# [8] = target: human AKT serine/threonine Kinase 1 (AKT1), AKT1 (gene 207) (UniProt P31749); experiment: NVS_ENZ_hAKT1: NovaScreen (NVS) Enzymatic Assay for human AKT serine/threonine Kinase 1 (AKT1) (AID 2283138)
# Sequence of human AKT serine/threonine Kinase 1 (AKT1), AKT1 (gene 207) (P31749 whole entry, looked up): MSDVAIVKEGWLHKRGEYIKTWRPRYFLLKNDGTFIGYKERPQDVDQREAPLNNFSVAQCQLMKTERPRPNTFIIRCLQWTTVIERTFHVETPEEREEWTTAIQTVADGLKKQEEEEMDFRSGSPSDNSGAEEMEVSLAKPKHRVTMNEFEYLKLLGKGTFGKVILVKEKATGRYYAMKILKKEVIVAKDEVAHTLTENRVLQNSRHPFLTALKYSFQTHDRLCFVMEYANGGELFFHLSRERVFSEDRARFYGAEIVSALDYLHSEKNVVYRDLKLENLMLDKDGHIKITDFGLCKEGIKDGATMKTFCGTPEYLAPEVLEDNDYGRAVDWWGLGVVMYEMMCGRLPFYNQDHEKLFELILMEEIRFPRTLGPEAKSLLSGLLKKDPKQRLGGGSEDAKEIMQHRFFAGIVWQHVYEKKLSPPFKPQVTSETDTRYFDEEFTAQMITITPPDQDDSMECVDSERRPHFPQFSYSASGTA
# Method in brief: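 Cell-free recombinant enzyme with substrate; activity read by fluorescence intensity after electrophoretic mobility shift separating substrate from product, 1 h after dosing. Single-concentration duplicates at 25 uM, then singleton concentration-response up to 50 uM; loss of signal versus DMSO.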
# [9] = target: human Colony Stimulating Factor 1 Receptor (CSF1R), CSF1R (gene 1436) (UniProt P07333); experiment: NVS_ENZ_hCSF1R: NovaScreen (NVS) Enzymatic Assay for human Colony Stimulating Factor 1 Receptor (CSF1R) (AID 2283150)
# Sequence of human Colony Stimulating Factor 1 Receptor (CSF1R), CSF1R (gene 1436) (P07333 whole entry, looked up): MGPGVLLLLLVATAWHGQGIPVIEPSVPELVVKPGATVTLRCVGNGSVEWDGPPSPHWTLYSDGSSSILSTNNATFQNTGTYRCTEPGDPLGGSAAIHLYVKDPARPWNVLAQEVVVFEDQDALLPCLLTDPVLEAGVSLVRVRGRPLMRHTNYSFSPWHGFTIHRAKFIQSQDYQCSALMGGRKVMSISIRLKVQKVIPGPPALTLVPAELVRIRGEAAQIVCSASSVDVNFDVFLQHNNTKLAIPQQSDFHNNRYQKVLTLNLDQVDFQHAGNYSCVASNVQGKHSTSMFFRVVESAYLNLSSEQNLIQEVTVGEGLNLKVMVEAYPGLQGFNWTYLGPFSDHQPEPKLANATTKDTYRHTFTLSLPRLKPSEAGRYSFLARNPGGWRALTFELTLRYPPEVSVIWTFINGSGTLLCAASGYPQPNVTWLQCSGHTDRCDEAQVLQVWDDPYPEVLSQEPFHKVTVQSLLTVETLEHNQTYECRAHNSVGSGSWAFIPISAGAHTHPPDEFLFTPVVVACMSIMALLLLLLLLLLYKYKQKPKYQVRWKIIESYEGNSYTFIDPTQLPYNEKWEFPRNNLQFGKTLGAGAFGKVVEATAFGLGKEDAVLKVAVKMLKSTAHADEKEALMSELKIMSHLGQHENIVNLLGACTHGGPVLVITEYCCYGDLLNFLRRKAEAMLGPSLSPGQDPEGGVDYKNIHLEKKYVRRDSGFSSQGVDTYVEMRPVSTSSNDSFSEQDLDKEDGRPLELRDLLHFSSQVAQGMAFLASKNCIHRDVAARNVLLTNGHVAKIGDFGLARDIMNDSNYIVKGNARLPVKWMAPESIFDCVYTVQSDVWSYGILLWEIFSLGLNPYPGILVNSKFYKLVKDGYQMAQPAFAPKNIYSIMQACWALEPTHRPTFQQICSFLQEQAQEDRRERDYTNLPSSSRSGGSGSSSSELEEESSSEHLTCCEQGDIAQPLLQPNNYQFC
# Method in brief: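 Cell-free recombinant human CSF1R kinase with fluorescent substrate, product separated by electrophoretic mobility shift; read 1 h after dosing. Primary screen at 25 uM in duplicate, actives then in concentration-response up to 50 uM, relative to DMSO.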
# [10] = target: human Epidermal Growth Factor Receptor (EGFR), EGFR (gene 1956) (UniProt P00533); experiment: NVS_ENZ_hEGFR: NovaScreen (NVS) Enzymatic Assay for human Epidermal Growth Factor Receptor (EGFR) (AID 2283151)
# Method in brief: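 Cell-free kinase assay, fluorescence plus electrophoretic mobility shift separating substrate and product, read 1 hour after dosing; loss of signal vs DMSO. Duplicate screen at 25 uM, then concentration-response to 50 uM.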
# [11] = target: human Caspase 10 (CASP10), CASP10 (gene 843) (UniProt Q92851); experiment: NVS_ENZ_hCASP10: NovaScreen (NVS) Enzymatic Assay for human Caspase 10 (CASP10) (AID 2283133)
# Method in brief: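 Recombinant human caspase-10 from E. coli, cell-free fluorogenic substrate assay read 1 h after dosing. Primary duplicate screen at 25 uM; hits (e.g. ≥30% inhibition) run singly in concentration-response up to 50 uM, normalised to DMSO.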
# [12] = target: human Caspase 5 (CASP5), CASP5 (gene 838) (UniProt P51878); experiment: NVS_ENZ_hCASP5: NovaScreen (NVS) Enzymatic Assay for human Caspase 5 (CASP5) (AID 2283137)
# Sequence of human Caspase 5 (CASP5), CASP5 (gene 838) (P51878 whole entry, looked up): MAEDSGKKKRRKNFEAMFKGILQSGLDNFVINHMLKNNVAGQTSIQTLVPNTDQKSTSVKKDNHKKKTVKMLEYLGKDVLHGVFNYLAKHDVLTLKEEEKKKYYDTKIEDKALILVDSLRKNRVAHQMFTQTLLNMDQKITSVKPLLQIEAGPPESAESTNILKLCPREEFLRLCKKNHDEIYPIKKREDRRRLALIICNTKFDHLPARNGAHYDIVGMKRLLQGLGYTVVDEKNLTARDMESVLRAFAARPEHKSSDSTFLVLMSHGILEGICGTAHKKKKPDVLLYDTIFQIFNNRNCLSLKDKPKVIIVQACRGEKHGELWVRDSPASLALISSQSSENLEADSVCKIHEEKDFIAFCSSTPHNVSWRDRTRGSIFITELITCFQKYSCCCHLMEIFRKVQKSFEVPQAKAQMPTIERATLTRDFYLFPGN
# Method in brief: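 Recombinant E. coli-expressed human caspase 5 in a cell-free enzyme assay; fluorescence intensity read 2 hours after chemical dosing. Single-concentration duplicate screen at 25 uM, then concentration-response up to 50 uM for hits; DMSO negative control.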
# [13] = target: human Aurora Kinase A - serine/threonine-protein Kinase 6 (AurA), AURKA (gene 6790) (UniProt O14965); experiment: NVS_ENZ_hAurA: NovaScreen (NVS) Enzymatic Assay for human Aurora Kinase A - serine/threonine-protein Kinase 6 (AurA) (AID 2283142)
# Method in brief: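 Cell-free enzymatic assay with human Aurora A, 1 hour after dosing. Fluorescent substrate turnover detected after electrophoretic mobility shift separation of substrate and product. Screened at 25 uM, actives retested in concentration-response up to 50 uM.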
# [14] = target: Protein deacetylase HDAC6 (Homo sapiens) (UniProt Q9UBN7); experiment: NVS_ENZ_hHDAC6: NovaScreen (NVS) Enzymatic Assay for human Histone Deacetylase 6 (HDAC6) (AID 2283164)
# Method in brief: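 Recombinant human HDAC6 with fluorescent substrate, 1 h; product separated from substrate by electrophoretic mobility shift. Primary screen in duplicate at 25 uM; actives retested singly in concentration-response up to 50 uM, fitted relative to DMSO.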
structure (smiles),measurement,setting,value
NC(=S)Nc1ccccc1,AC50,[1],41.6 µM (active)
CCc1ccccc1N,outcome,[1],inactive
COc1cc(-c2ccc(N)c(OC)c2)ccc1N,AC50,[2],16.4 µM (active)
same,AC50,[3],20.5 µM (active)
COP(=S)(OC)Oc1c(Cl)cc(C)cc1Cl,outcome,[1],inactive
NC(=O)O,outcome,[4],inactive
COc1cccc(C=O)c1,outcome,[1],inactive
COP(=S)(OC)Oc1ccc(S(=O)(=O)N(C)C)cc1,AC50,[5],20 µM (active)
Nc1ccc(-c2ccc(N)c(Cl)c2)cc1Cl,AC50,[1],1.28 µM (active)
CC(C)(OO)c1ccccc1,outcome,[6],inactive
O=c1[nH]c(=O)[nH]c(=O)[nH]1,outcome,[7],inactive
C=CC(=O)OCCCCCC(C)C,outcome,[8],inactive
CCN1CCC2(CC1)COc1cc3c(cc12)N(C(=O)c1ccc(-c2ccc(-c4nnc(C)o4)cc2C)cc1)CC3,AC50,[2],28.3 µM (active)
same,AC50,[5],28.3 µM (active)
ClC1(Cl)C2(Cl)C3(Cl)C4(Cl)C(Cl)(Cl)C5(Cl)C3(Cl)C1(Cl)C5(Cl)C24Cl (centres undefined),outcome,[8],inactive
same,outcome,[6],inactive
same,outcome,[9],inactive
same,outcome,[10],inactive
same,AC50,[3],1.1 µM (active)
CCOP(=S)(OCC)Oc1nc(Cl)c(Cl)cc1Cl,AC50,[5],25 µM (active)
O=C(O)C(F)(F)C(F)(F)C(F)(F)C(F)(F)C(F)(F)C(F)(F)C(F)(F)C(F)(F)C(F)(F)C(F)(F)F,outcome,[11],inactive
same,AC50,[12],3.6 µM (active)
same,AC50,[8],1.59 µM (active)
same,AC50,[2],1.51 µM (active)
same,AC50,[3],13.5 µM (active)
same,outcome,[5],inactive
O=C1C2(Cl)C3(Cl)C4(Cl)C(Cl)(Cl)C5(Cl)C3(Cl)C1(Cl)C5(Cl)C24Cl (centres undefined),outcome,[12],inactive
same,outcome,[2],inactive
same,outcome,[13],inactive
same,outcome,[14],inactive
Nc1ncc([N+](=O)[O-])s1,AC50,[12],9.06 µM (active)
COP(=S)(OC)Oc1cc(Cl)c(Cl)cc1Cl,outcome,[1],inactive
Nc1cccc2ccccc12,AC50,[12],45.2 µM (active)
COP(=S)(OC)Oc1ccc(Sc2ccc(OP(=S)(OC)OC)cc2)cc1,AC50,[2],2.51 µM (active)
